Screens deposited in PubChem by several laboratories.
ALR inh – inhibitors of human ALR sulfhydryl oxidase, primary screen, biochemical, H2O2 detection, HRP-luminol luminescence, single point. AID 485317, 2010. purified ALR, DTT oxidation. FAD-linked sulfhydryl oxidase ALR (Homo sapiens), P55789. inhibition, % (no concentration beside the values). actives 3.8% (n = 290,000);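 active = mean replicate inhibition above about 79%, with every replicate also reaching it, limit read from the data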
Rce1 inh – yeast Rce1p protease inhibitors, primary screen, biochemical, fluorescence, cell-free homogeneous | CAAX prenyl protease 2 (Saccharomyces cerevisiae (strain ATCC 204508 / S288c)), Q03530 | yeast membranes, quenched prenylated peptide cleavage fluorescence | calls only | actives 0.27% (n = 290,000) | AID 2563, 2010;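 active = fall in fluorescence gain of 50% or more versus controls, with final raw signal at or below 3038400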;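 note: plate controls were neutral control wells for no effect and wells lacking membranes for full effect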
Efflux pump inh – inhibitors of Candida efflux pumps in yeast, primary screen, S. cerevisiae, Nile Red, multiplex. actives 0.44% (n = 330,000). S. cerevisiae Candida pump triplex. AID 485275, 2010. inhibition, % at 10 µM;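 active = plate passing quality check with inhibition over a set limit, or well fluorescence over plate mean plus 4 SD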;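 note: Nile Red retained in pooled yeast measured as flow cytometry median fluorescence; 0% = buffer negative control and 100% = Enniatin B positive control; higher means more Nile Red kept so more efflux inhibition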
HDAC3 inh – HDAC3 deacetylase inhibitors, primary screen, biochemical, fluorescence, cell-free homogeneous; Histone deacetylase 3 (Homo sapiens), O15379; recombinant HDAC3, fluorogenic peptide/trypsin coupled; inhibition, % at 8.3 µM; AID 2718, 2010; actives 0.15% (n = 320,000); in the data active = inhibition above about 26%, passing the limit was not always enough
GRK2 inh – compounds blocking aptamer binding on GRK2 – biochemical, human GRK2, bead flow cytometry, HTS, primary screen; AID 488847, 2010; actives 0.59% (n = 330,000); Beta-adrenergic receptor kinase 1 (Homo sapiens), P25098; FAM-aptamer displacement from GRK2; inhibition of aptamer binding, % at 10 µM;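 active = inhibition of aptamer binding above 40%, roughly 3 SD of noise, on plates passing a quality check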;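 note: median bead fluorescence of bound FAM aptamer so fluorescent compounds give negative values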
Target sequence (P25098 whole entry, looked up): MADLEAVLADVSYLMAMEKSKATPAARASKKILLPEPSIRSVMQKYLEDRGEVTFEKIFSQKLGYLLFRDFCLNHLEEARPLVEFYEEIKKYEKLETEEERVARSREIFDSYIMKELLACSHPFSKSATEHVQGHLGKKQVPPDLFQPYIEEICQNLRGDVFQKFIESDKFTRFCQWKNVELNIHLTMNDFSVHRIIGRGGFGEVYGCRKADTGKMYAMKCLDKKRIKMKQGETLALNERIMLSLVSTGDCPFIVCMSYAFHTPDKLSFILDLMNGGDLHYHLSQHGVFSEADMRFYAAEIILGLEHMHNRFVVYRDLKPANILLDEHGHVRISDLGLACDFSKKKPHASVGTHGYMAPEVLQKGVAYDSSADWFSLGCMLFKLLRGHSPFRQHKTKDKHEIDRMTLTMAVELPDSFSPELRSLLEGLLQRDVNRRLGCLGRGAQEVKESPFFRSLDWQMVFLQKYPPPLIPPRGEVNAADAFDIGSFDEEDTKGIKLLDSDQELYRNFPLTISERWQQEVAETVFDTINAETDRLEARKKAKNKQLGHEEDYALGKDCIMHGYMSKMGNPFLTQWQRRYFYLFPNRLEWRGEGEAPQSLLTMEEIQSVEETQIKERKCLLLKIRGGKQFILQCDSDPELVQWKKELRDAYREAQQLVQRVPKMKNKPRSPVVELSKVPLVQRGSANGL
Rtt109 Vps75 – inhibitors of C. albicans Rtt109/Vps75 HAT, primary screen, biochemical, ThioGlo CoA-SH fluorescence, plate reader. Histone acetyltransferase RTT109 (Candida albicans (strain SC5314 / ATCC MYA-2876)), …. purified Rtt109/Vps75, 4 h. inhibition, % at 34.9 µM. actives 0.16% (n = 330,000). AID 540336, 2011;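 active = inhibition of at least 50% in every replicate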
Active calls of the source: *; i = inactive; ? = inconclusive; nt = no result shown; + = active, no number. This is a sample that favours compounds with a hit; in the whole collection about 4.5% have one here.

SMILES | ALR inh | Rce1 inh | Efflux pump inh | HDAC3 inh | GRK2 inh | Rtt109 Vps75
O=S(=O)(/N=C(\Sc1ccccc1)c1ccccc1)c1ccc(Cl)cc1 | -2 | i | 0 | -1 | 0 | -2
C#CC1(NC(=O)NCCCC)CCCCC1 | -4 | i | 0 | -3 | 0 | -8
CC[C@@H]1[C@H]2CCCC(=O)N3CC[C@@H](C[C@@H]1Nc1ccccc1)[C@@H]23 | 99* | i | 0 | 0 | 4 | 0
COc1ccc(-n2nc(C(=O)NCC(=O)O)c3ccccc3c2=O)cc1 | -4 | i | 0 | 0 | 0 | nt
O=S(c1ccc2ccccc2c1)c1cnns1 (stereo not drawn) | 99* | nt | 0 | 3 | 1 | -3
COc1ccc(NS(=O)(=O)c2ccc3c(c2)n(C)c(=O)n3C)cc1 | -1 | i | 0 | 2 | 0 | -3
CN=CC1=C(O)c2ccccc2C1=O | -1 | i | 0 | 12 | 3 | -5
COc1ccc(C(=O)NNC(=S)NC(=O)c2cccc([N+](=O)[O-])c2)cc1 | 98* | i | 0 | 6 | 1 | ?
Cc1cc(/C=C2/NC(=O)N(Cc3ccccc3F)C2=O)c(C)n1-c1ccccn1 | -8 | i | 0 | 44* | 1 | 0
CCOc1cc(CNC2CCCC2)ccc1OCc1ccccc1Cl | 2 | + | 0 | -5 | 0 | 5
COc1ccc(N2C(=O)CSC2c2ccc(F)c(F)c2)cc1 (stereo not drawn) | nt | i | 0 | -3 | 0 | -5
COc1ccc(CNC(=O)CN2CCC(NC(=O)c3ccccc3C)CC2)cc1 | -11 | i | 0 | -1 | 3 | 4
CCOc1ccc(S(=O)(=O)N(CC)CC(=O)N2CCOCC2)cc1C | 1 | i | 0 | -1 | 2 | -9
Cc1ccc2occ(/C=N/NC(=O)c3ccc(Cl)cc3)c(=O)c2c1 | -1 | i | 0 | -3 | 0 | 5
Cc1cccc2cc(/C=N/NC(=O)c3ccccc3O)c(Cl)nc12 | 2 | i | 0 | -6 | 0 | -10
O=C(NNC(=O)c1ccc(O)c(Cl)c1)c1cccc(S(=O)(=O)N2CCOCC2)c1 | 3 | + | 0 | -2 | 2 | 7
CC(C)=CCC/C(C)=C/CNC(=O)CC1C[C@H](C(=O)N(C(C)C)C(C)C)[C@@]2(C)c3[nH]c4ccccc4c3CCN2C1=O (stereo partly drawn) | nt | nt | 0 | -3 | 0 | 0
O=C1CN(c2ccccc2)C(=S)N1C(=O)c1ccccc1 | 98* | i | 0 | 15 | 1 | 1
C=CC[C@@H](CC(=O)N[C@@H](CO)Cc1ccccc1)C(=O)N[C@@H](COC(=O)[C@@H](CC=C)CC(=O)OC(C)(C)C)Cc1c[nH]c2ccccc12 | 2 | nt | 0 | 18 | 3 | 10
CCN1CCN(Cc2ccc(NC(=O)Nc3ccc(SC)cc3)cc2)CC1 | 96* | i | 0 | 4 | 0 | 7
Cc1ccccc1-c1nc(CS(=O)CC(=O)NCCc2ccc(Cl)cc2)c(C)o1 (stereo not drawn) | 98* | i | 0 | 3 | 0 | -3
COc1ccc(CN(C)C(=O)[C@H](Cc2ccccc2)NC(=O)c2ccco2)c(OC)c1 | 1 | nt | 0 | -2 | 1 | -1
CCCn1c(N)c(N(CCOC)C(=O)CSc2c(Cl)cccc2Cl)c(=O)[nH]c1=O | 2 | nt | 0 | 3 | 0 | 1
Cc1nc(NS(=O)(=O)c2ccccc2)sc1NC(=O)Nc1ccccc1 | 99* | i | 0 | 5 | 2 | 7
CCOc1ccccc1N1CCN(C(=O)c2c(-c3c(F)cccc3Cl)noc2C)CC1 | nt | i | 3 | 4 | 3 | -3
SMILES | ALR inh | Rce1 inh | Efflux pump inh | HDAC3 inh | GRK2 inh | Rtt109 Vps75
COc1ccc(CNc2ccc(C(=O)O)cc2)cc1 | -1 | i | 0 | -3 | 0 | -5
Cc1cccc(CS(=O)(=O)c2nnc([C@H](Cc3ccccc3)NC(=O)OC(C)(C)C)o2)c1 | 60 | i | 0 | 61* | 0 | 6
COC(=O)c1cccc(NC(=O)CCNC(=O)c2ccco2)c1 | nt | i | 0 | 9 | 1 | 5
Cc1ccnc(SCc2cn3c(C)cc(C)nc3n2)n1 | -8 | + | 0 | -37 | 0 | 4
Cc1occc1-c1n[nH]c(=S)n1-c1ccccc1 | 94* | i | 0 | 3 | 0 | 6
O=C(CNc1ccc(Br)cc1)Nc1ccc(S(=O)(=O)N2CCCC2)cc1 | nt | nt | 0 | 2 | 4 | 5
Cc1nc2ccc(S(=O)(=O)NCC(=O)NC(C)c3ccccc3)cc2s1 (stereo not drawn) | -9 | i | 0 | 0 | 2 | -4
COc1ccccc1C(=O)N1CCN(C(=O)c2oc3ccc(C)cc3c2C)CC1 | -10 | i | 0 | -9 | 1 | -4
CCn1c2ccccc2c2cc(NC(=O)c3ccccc3-c3ccccc3C(=O)O)ccc21 | 98* | i | 0 | nt | 0 | 0
CCCCn1c(NC(C)CC)nc2c1c(=O)[nH]c(=O)n2C (stereo not drawn) | 92* | i | 0 | -3 | 2 | 4
N#Cc1c(-c2ccccc2)nc(SCC(=O)N(c2ccccc2)c2ccccc2)[nH]c1=O | 98* | i | 0 | 3 | 1 | 26
Cc1nc(SCC(=O)N2CCN(c3ccccc3)CC2)n[nH]1 | 99* | i | 0 | 5 | 2 | 2
Cc1ccc2c(c1)c(C)c(C)n2CC(O)CN1CCCCC1C (stereo not drawn) | 95* | i | 0 | -10 | 0 | 11
COc1ccc(CN2CCC(=O)N([C@H](CO)c3ccccc3)CC2)cc1 | -6 | i | 0 | -1 | 0 | -2
COc1ccc(CCNC(=O)c2ccc(NS(=O)(=O)c3ccc4[nH]c(=O)[nH]c4c3)cc2)cc1 | -3 | i | 0 | 10 | 2 | 0
C/C(=N\Nc1ccccn1)c1ccc(Br)s1 | 99* | i | 0 | 9 | 3 | nt
Cc1ccc(SCC(=O)OC(C)C(=O)NC2CCCCC2C)c(C)c1 (stereo not drawn) | nt | nt | 0 | 6 | 4 | -4
C=CC[C@@H](CC(=O)N(CCO)Cc1ccccc1)C(=O)N[C@H](C)COC(=O)[C@@H](CC=C)Cc1ccc(F)cc1 | -2 | nt | 0 | 8 | 1 | 2
